From PubChem
A selection: hits, their analogues and other compounds. The true share with any hit is near 8.7%.
G9a block: blocks human histone lysine methyltransferase G9a | Q96KQ7 | G9a H3K9 monomethylation, AlphaScreen, 2 h | Potency, µM (top dose mostly 102 µM), without a hit: top-dose activity, negative = inhibition, usual class: inhibitors | 8.8% of 350,000 active | AID 504332; further: on the % scale 0 is the no-effect control and ±100 the full control effect; nearly all actives have a fitted effect of over 75% in size
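Compounds were preincubated with 20 nM G9a for 15 min, after which biotinylated H3K9 peptide (500 nM) and SAM (20 uM) started a 2 h room-temperature reaction. Monomethylated product was quantified by antibody-based AlphaScreen chemiluminescence.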
12-LOX inh: ALOX12 (human) lipoxygenase inhibition; purified 12hLO, xylenol orange hydroperoxide absorbance; Potency, µM (highest dose often 108 µM), inactives show at the top dose activity change, negative = inhibition, usual class: inhibitors; 1.1% of 580,000 active; AID 1671190; further: on the % scale 0 is the no-effect control and ±100 the full control effect
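Purified human 12hLO (150 nM final) in 25 mM Hepes, 0.01% Triton X-100, pH 7.0 was preincubated 15 min at room temperature with compound. Then 40 uM arachidonic acid was added, 30 min. Hydroperoxide was read by Fe-XO absorbance ratio 573/405 nm.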
Sfp PPTase inh: Sfp phosphopantetheinyl transferase inhibition; Biochemical Sfp PPTase activity, qHTS; Potency, µM, without a hit: largest response in the series, negative = inhibition, most hits filed as inhibitors; 3.5% of 310,000 active; AID 1490;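 further: the enzyme is Sfp with the accession as filed and its product quenches rhodamine fluorescence; 0% = enzyme reaction without inhibitor and -100% = no enzyme wells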
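Step 1, compound plus 15 nM Sfp-PPTase, 15 min, room temperature. Step 2, add rhodamine-CoA (5 uM) and BHQ-2-YbbR (12.5 uM). Step 3, read 525/598 nm fluorescence at 0 and 30 min.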
HP1b chromo inh: HP1-beta chromodomain-methylated histone interaction inhibition | P83916 | AlphaScreen HP1-beta / biotin-H3K9me3 peptide binding | Potency, µM (titrated, usually from 114 µM), inactives show at the top dose activity change, negative = inhibition, hits mostly inhibitors | 0.56% of 390,000 active; further: nearly all actives have a fitted effect of over 70% in size
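AlphaScreen: HP1-beta (50 nM) preformed 30 min with biotin-H3(1-18)K9me3 peptide (50 nM) in PBS pH 7.4, 0.01% Tween-20. Compound added for 30 min at RT, then streptavidin donor/nickel chelate acceptor beads (10 ug/mL) for 30 min.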
JMJD2A Tudor: blocks the human JMJD2A Tudor domain; Potency, µM (titrated, usually from 114 µM), for the others: top-dose activity change, negative = inhibition, actives largely listed as inhibitors; O75164; AlphaScreen JMJD2A-Tudor / H3K4me3 peptide binding; 4.4% of 390,000 active; further: on the % scale 0 is the no-effect control and ±100 the full control effect; nearly all actives have a fitted effect of over 50% in size
Target sequence (O75164 whole entry, looked up, the tested form may be a part): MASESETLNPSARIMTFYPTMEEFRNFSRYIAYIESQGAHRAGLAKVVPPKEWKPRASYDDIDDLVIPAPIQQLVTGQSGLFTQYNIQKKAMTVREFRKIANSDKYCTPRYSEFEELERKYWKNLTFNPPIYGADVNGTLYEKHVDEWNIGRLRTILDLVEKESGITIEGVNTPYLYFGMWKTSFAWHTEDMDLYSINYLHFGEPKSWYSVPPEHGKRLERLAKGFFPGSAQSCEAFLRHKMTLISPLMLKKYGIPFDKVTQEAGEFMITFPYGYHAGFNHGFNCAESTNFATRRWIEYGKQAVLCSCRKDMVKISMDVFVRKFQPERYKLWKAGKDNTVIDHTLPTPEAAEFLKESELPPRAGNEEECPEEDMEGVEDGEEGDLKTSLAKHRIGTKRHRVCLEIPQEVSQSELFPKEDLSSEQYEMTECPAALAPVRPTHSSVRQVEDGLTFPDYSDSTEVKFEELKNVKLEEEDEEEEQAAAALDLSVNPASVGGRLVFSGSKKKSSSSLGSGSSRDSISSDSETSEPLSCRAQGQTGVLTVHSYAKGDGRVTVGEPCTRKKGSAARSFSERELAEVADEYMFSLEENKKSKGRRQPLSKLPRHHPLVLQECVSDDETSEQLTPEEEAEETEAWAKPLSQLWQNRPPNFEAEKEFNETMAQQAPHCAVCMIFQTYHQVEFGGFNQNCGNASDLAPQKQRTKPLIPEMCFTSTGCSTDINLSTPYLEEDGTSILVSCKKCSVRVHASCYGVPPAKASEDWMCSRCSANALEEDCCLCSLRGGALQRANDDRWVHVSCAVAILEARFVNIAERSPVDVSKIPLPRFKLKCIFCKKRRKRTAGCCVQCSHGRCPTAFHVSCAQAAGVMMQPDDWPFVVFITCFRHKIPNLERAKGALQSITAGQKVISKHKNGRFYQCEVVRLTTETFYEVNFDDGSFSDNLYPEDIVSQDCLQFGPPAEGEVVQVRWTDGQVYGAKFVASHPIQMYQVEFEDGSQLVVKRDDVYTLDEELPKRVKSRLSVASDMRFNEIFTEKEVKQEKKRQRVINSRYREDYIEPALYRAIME
BAZ2B inh: BAZ2B (human) inhibition; Q9UIF8; AlphaScreen BAZ2B-H3K14Ac peptide displacement; Potency, µM (doses to about 114 µM), without a hit: at the top dose activity change, negative = inhibition, most hits filed as inhibitors; 4.4% of 360,000 active; AID 504333; further: on the % scale 0 is the no-effect control and ±100 the full control effect; nearly all actives have a fitted effect of over 60% in size
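AlphaScreen luminescence quantifies BAZ2B engagement of H3K14Ac peptide; the protein and biotinylated peptide are both at 50 nM final, buffer PBS pH 7.4 with 0.01% Tween-20, all steps at room temperature.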
* marks the source's active call; other numbers are inactive results; ? = inconclusive; · = no result given; [ ] = dose if it differs, or a comment. The call rests on the fitted dose curve; in most records, active means well fitted curve in the direction sought with a large enough effect; inconclusive means small, poorly fitted or top-dose-only effect, or another doubt; inactive means no such curve, though single readings can be large; an effect the other way counts as inactive or inconclusive. Potency means the concentration at half of the fitted maximal effect.

SMILES | G9a block | 12-LOX inh | Sfp PPTase inh | HP1b chromo inh | JMJD2A Tudor | BAZ2B inh
O=C(N/N=C/C(Br)=C/c1ccccc1)C(O)c1ccccc1 (centres undefined) | 4% | 398% | -5% | 18% | -13% | -22%
O=C(CNc1cccc2ccccc12)N/N=C/c1ccccn1 | ? | 41% | 4% | -6% | -33% | -18%
CCN(C(=O)CN1C(=O)NC(c2ccccc2Cl)C2=C1COC2=O)c1cccc(C)c1 (centres undefined) | · | 3% | · | · | · | ·
COc1cc(CCNC(=O)c2cc(=O)c3ccccc3o2)ccc1OC(F)F | · | 17% | · | · | · | ·
O=C(COC(=O)CNC(=O)c1ccccc1F)Nc1ncc(Cl)cc1Cl | 18%[12.7 µM] | 40µM* | · | 34% | -12% | ?
COCCO[C@H]1C(=O)N(C2CCN(Cc3ccc(C#N)cc3)CC2)[C@H]1c1ccncc1 | · | 34% | · | · | · | ·
COc1cc(OC)c(OC)cc1CN1CCN(Cc2cccn2C)CC1 | 3.5µM* | ? | 50µM* | 25µM* | 3.5µM* | 40µM*
COc1cc(/C=C2\SC(=S)N(NC(=O)c3ccccc3O)C2=O)ccc1O | -29%[2.33 µM] | -28% | -19% | ? | 20µM* | 28µM*
COc1cc(C(=O)Oc2ccc(C(=S)N3CCOCC3)cc2)cc(OC)c1OC | · | 0% | -16% | 9% | 3% | 0%
Cn1ccnc1C(=O)N1CCC(N2C(=O)C3(CCCC3)C2c2ccccc2)CC1 (centres undefined) | · | 17% | · | · | · | ·
Cc1cc(SCC(=O)c2ccccc2)nc(=O)[nH]1 | 22µM* | ? | 10% | -7% | -31% | -22%
Clc1cc(Cl)c(N/N=C/C(Br)=C/c2ccccc2)c(Cl)c1 | · | 6.3µM* | · | · | · | ·
COc1ccccc1C(=O)NNC(=O)C(=O)Nc1ccc(C)cc1 | 10% | 2% | 25% | 18% | -7% | -2%
CN(C)c1ccc(C(=O)N2CCC3(CC2)NC(=O)N(c2cccc(F)c2)N3)cc1 | · | 5µM* | · | · | · | ·
CCn1c2ccccc2c2cc(NC(=O)CNCC3CCCO3)ccc21 (centres undefined) | 13µM* | -4% | -32% | ? | -27%[11.4 µM] | 50µM*
O=C(Nc1ccc(S(=O)(=O)Nc2ncccn2)cc1)c1cccnc1 | -6% | -16% | -14% | 47% | 2% | -1%
C/C(=N/NC(=O)CNC(=O)c1ccccn1)c1cccc([N+](=O)[O-])c1 | 18µM* | -3% | -21% | 24% | 0% | ?
CCOc1ccc(C/C(N)=N/n2cnnc2)cc1 | -13%[59 µM] | 3%[57.4 µM] | 25% | 27% | -11% | 11%
CN(Cc1cccc([N+](=O)[O-])c1)Cc1cccc2ccccc12 | · | ? | -13% | 5% | -34% | -36%
C/C(=N/Nc1ccc([N+](=O)[O-])cc1)c1ccncc1 | · | 35µM* | · | · | · | ·
COc1ccc2cc(CN(Cc3cccnc3)S(=O)(=O)c3ccccc3)c(=O)[nH]c2c1 | ? | 45µM* | -1% | 13% | -14% | ?
CN(C)C[C@@H]1CN(Cc2ccccc2)C[C@H]1NC(=O)c1cnn(C)c1 | · | 51% | · | · | · | ·
Cc1cccc(-[n+]2c(C)cc(C)c3c(=O)[nH]c(=O)[nH]c32)c1 | 50µM* | -4% | 2% | 22% | -1% | 2%
COc1cccc(OC)c1OCCCN1CCOCC1 | ? | ? | -20% | ? | 2.5µM* | 50µM*
COc1ccc(S(=O)(=O)N2CCN(Cc3ccc4c(c3)OCO4)CC2)c2ccccc12 | 50µM* | 416% | -13% | 39% | -30% | 10%
SMILES | G9a block | 12-LOX inh | Sfp PPTase inh | HP1b chromo inh | JMJD2A Tudor | BAZ2B inh
Cc1ccc(-n2nc3c(c2NC(=O)CC(C)C)CS(=O)C3)cc1 (centres undefined) | 32µM* | 40µM* | -9% | 48% | -7% | -10%
CC1CCN(CCC(=O)Nc2ccc3c(c2)OCCO3)CC1 | -47% | · | -13% | · | · | 56µM*
COc1c(F)ccc(C(=O)N2CCC3(CCCNC3)C2)c1F (centres undefined) | · | 12% | · | · | · | ·
Cc1ccc(C(C)(O)CS(=O)(=O)Cc2ccccc2Cl)cc1 (centres undefined) | 45µM* | ? | -18% | 56% | -2% | 5%
COc1cc(N2CCCC2)c(OC)cc1/C=C1/NC(=S)NC1=O | 22µM* | ? | -23% | -28% | -34% | ?
CC(C)C(=O)N1CCc2c(n(Cc3ccccc3)n(-c3ccccc3)c2=O)C1 | · | 15%[176 µM] | · | · | · | ·
O=C1NC2(CN(C(=O)c3ccc(C(F)(F)F)cc3)C2)Oc2ccccc21 | · | 53% | · | · | · | ·
Cc1ccc(C)n1NC(=O)c1ccco1 | 40µM* | 0% | 16% | 16% | -15% | -1%
CCOc1ccccc1NC(=O)Cn1ccn2nc(-c3ccccc3)c(CO)c2c1=O | · | -1% | · | · | · | ·
CCOC(=O)Cn1c(=O)cc(C)c2ccccc21 | 13%[59 µM] | -10% | -5% | ? | 13µM* | -1%
CCNC(=O)/C=C/c1cccc(Br)c1 | -19%[12.7 µM] | -5%[22.9 µM] | 15% | · | · | ·
CCN1Cc2nc(OC)c(CNC(=O)C3(C)CCCCO3)cc2C1=O (centres undefined) | · | 25% | · | · | · | ·
CNCCc1cnc(CCC(c2ccccc2)c2ccccc2)[nH]1 | 10µM* | · | · | · | · | ·
O=C(O)CSc1cccc[n+]1[O-] | ? | -16% | 9% | 6% | -18% | -23%
CCN(Cc1ccccc1)C(=O)/C=C/c1ccccc1[N+](=O)[O-] | -47% | -1% | 18% | 40% | -21% | 89µM*
Cn1cc(CN2CCC(C(=O)NC(c3ccc(F)cc3)c3ccc4ccccc4n3)CC2)c2ccccc21 (centres undefined) | · | 45µM* | · | · | · | ·
CN1C(=O)CCC2(CNC(=O)C3CCC3)CCCC=C12 (centres undefined) | · | 19% | · | · | · | ·
Nc1nc(COC(=O)C2CC(=O)N(Cc3ccccc3)C2)nc(Nc2ccccc2)n1 (centres undefined) | 4%[12.7 µM] | 11% | · | 30% | -10% | 48%
O=C(N/N=C\c1ccc(Cl)cc1)c1sccc1-n1cccc1 | -13% | 23% | 17% | 26% | -12% | 3%
Cc1ccc2c(cnn2C(=O)CCC(=O)NCc2cccc(Br)c2)c1 | · | -5% | 1% | 39% | -8% | 8%
CCC1CCCN(C(=O)CCn2cnc3c2c(=O)n(C)c(=O)n3C)C1 (centres undefined) | · | 15% | · | · | · | ·
COc1ccc(NC2=C(C(=O)N3CCOCC3)S(=O)(=O)c3ccccc32)cc1 | · | 3% | · | · | · | ·
CC(C)[C@H](N)c1cn([C@@H](CO)C(=O)N2CCNCC2)nn1 | 27%[2.33 µM] | -1% | · | 15% | -31% | ?
Cc1ccc(C2Cc3cc(O)c(O)cc3CN2)cc1 (centres undefined) | · | -104% | · | ? | 8.9µM* | ·
